Several values for one entry are separate records, joined by “and”; a condition that tells them apart may be missing. Equal values may be shown once. Screen size: about 5,500 compounds; about 2,000 (36%) were called active. Not shown: some 18% with an inconclusive outcome. No stated cut-off is given here; in the data, active means normalized growth mostly below about 0.91 (no sharp cut-off); inconclusive means no clear call, values can overlap the other calls; inactive means mostly above about 0.92. This is one part of the list.
Assay: chemical genetic growth profiling, strain panel (AID 1159580);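 further: tested at 20 µM; growth read once vehicle control cultures reached saturation at 30 °C; 1 = growth at the plate median or of vehicle wells; lower values mean less growth of the strain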
Conditions: S. cerevisiae deletion strains, growth OD

Measured: normalized growth

CCCn1c(=O)c2[nH]c(C3CCCC3)nc2n(CCC)c1=O
inactive: locus YAL013W, strain DEP1, active compounds read low 0.992 | locus YAL021C, strain ccr4, active compounds read low 1.01 | locus YAL026C, strain drs2, active compounds read low 0.984 | locus YAL030W, strain snc1, active compounds read low 0.973 | locus YAL040C, strain CLN3, active compounds read low 0.995 | locus YBL061C, strain skt5, active compounds read low 0.989 | locus YBR009C, strain hhf1, active compounds read low 0.969 | locus YBR021W, strain FUR4, active compounds read low 1.01 | locus YBR023C, strain chs3, active compounds read low 0.986 | locus YBR171W, strain sec66, active compounds read low 0.976 | locus YBR229C, strain ROT2, active compounds read low 0.992 | locus YBR231C, strain swc5, active compounds read low 0.984 | locus YBR279W, strain paf1, active compounds read low 1 | locus YCL011C, strain gbp2, active compounds read low 0.986 | locus YCL016C, strain dcc1, active compounds read low 0.98 | locus YCL029C, strain bik1, active compounds read low 0.959 | locus YCL061C, strain MRC1 (second series), active compounds read low 0.999 | locus YCL061C, strain MRC1, active compounds read low 0.977 | locus YCL069W, strain vba3, active compounds read low 0.98 | locus YCR088W, strain abp1, active compounds read low 0.983 | locus YDL005C, strain med2, active compounds read low 0.992 | locus YDL035C, strain GPR1, active compounds read low 0.981 | locus YDL040C, strain nat1, active compounds read low 0.984 | locus YDL074C, strain BRE1, active compounds read low 0.973 | locus YDL101C, strain DUN1, active compounds read low 0.992 | locus YDL134C, strain PPH21, active compounds read low 0.993 | locus YDL185W, strain tfp1, active compounds read low 0.926 | locus YDL192W, strain arf1, active compounds read low 0.977 | locus YDR001C, strain nth1, active compounds read low 0.986 | locus YDR069C, strain doa4, active compounds read low 0.976 | locus YDR101C, strain arx1, active compounds read low 0.976 | locus YDR137W, strain rgp1, active compounds read low 0.954 | locus YDR150W, strain NUM1, active compounds read low 0.968 | locus YDR159W, strain sac3, active compounds read low 0.968 | locus YDR162C, strain NBP2, active compounds read low 0.998 | locus YDR195W, strain ref2 0.947 | locus YDR297W, strain sur2, active compounds read low 0.99 | locus YDR318W, strain mcm21, active compounds read low 0.964 | locus YDR334W, strain swr1, active compounds read low 0.988 | locus YDR335W, strain msn5, active compounds read low 0.987 | locus YDR363W, strain ESC2, active compounds read low 1.01 | locus YDR388W, active compounds read low 0.96 | locus YDR392W, strain spt3, active compounds read low 0.839 | locus YDR502C, strain sam2, active compounds read low 0.98 | locus YEL003W, strain gim4, active compounds read low 0.985 | locus YEL037C, strain rad23, active compounds read low 0.991 | locus YEL061C, strain CIN8 (second series), active compounds read low 0.987 | locus YEL061C, strain CIN8, active compounds read low 0.994 | locus YER002W, strain NOP16, active compounds read low 1.01 | locus YER015W, strain faa2, active compounds read low 1 | locus YER016W, strain bim1, active compounds read low 0.98 | locus YER110C, active compounds read low 0.949 | locus YER111C, strain swi4, active compounds read low 0.993 | locus YER155C, strain BEM2 (second series), active compounds read low 0.921 | locus YER155C, strain BEM2, active compounds read low 0.995 | locus YER167W, strain BCK2, active compounds read low 0.971 | locus YFR010W, strain ubp6, active compounds read low 0.992 | locus YGL078C, strain dbp3, active compounds read low 0.967 | locus YGL086W, strain mad1, active compounds read low 0.98 | locus YGL167C, strain pmr1, active compounds read low 0.982 | locus YGL173C, strain kem1, active compounds read low 0.983 | locus YGL227W, strain vid30, active compounds read low 0.98 | locus YGL240W, strain doc1, active compounds read low 0.989 | locus YGL248W, strain PDE1, active compounds read low 0.995 | locus YGL253W, strain hxk2, active compounds read low 0.992 | locus YGR078C, strain PAC10, active compounds read low 0.985 and 0.986 | locus YGR135W, strain pre9, active compounds read low 1 | locus YGR229C, strain SMI1, active compounds read low 0.996 and 0.953 | locus YGR252W, strain gcn5, active compounds read low 0.926 | locus YHR013C, strain ard1, active compounds read low 0.928 | locus YHR027C, strain rpn1, active compounds read low 0.988 | locus YHR030C, strain SLT2, active compounds read low 0.984 | locus YHR079C, strain IRE1 (second series), active compounds read low 0.975 | locus YHR094C, strain hxt1, active compounds read low 0.963 | locus YHR129C, strain ARP1, active compounds read low 0.985 | locus YHR142W, strain chs7, active compounds read low 0.988 | locus YHR200W, strain rpn10, active compounds read low 0.963 | locus YIL066C, strain RNR3, active compounds read low 0.972 | locus YIL073C, strain SPO22, active compounds read low 0.914 | locus YIL125W, strain kgd1, active compounds read low 0.985 | locus YIR030C, strain dcg1, active compounds read low 0.977 | locus YJL092W, strain hpr5, active compounds read low 1 | locus YJL095W, strain BCK1 (second series), active compounds read low 0.981 | locus YJL095W, strain BCK1, active compounds read low 0.996 | locus YJL115W, strain asf1, active compounds read low 0.994 | locus YJL129C, strain trk1, active compounds read low 0.943 | locus YJL134W, strain LCB3, active compounds read low 0.979 | locus YJL154C, strain vps35, active compounds read low 0.979 | locus YJL164C, strain tpk1, active compounds read low 0.988 | locus YJL166W, strain qcr8, active compounds read low 0.988 | locus YJL168C, strain set2, active compounds read low 0.971 | locus YJL187C, strain SWE1 (second series), active compounds read low 0.982 | locus YJL187C, strain SWE1, active compounds read low 0.995

Source: PubChem BioAssay AID1159580 (chemical genetic matrix, 2015)
